Shown are actives, neighbours in structure and some others; about 2.3% of the full set was active somewhere.
MBD2 DNA inh: inhibitors of MBD2 binding to methylated DNA, primary screen, biochemical, TR-FRET, DNA-binding domain, human; MBD2 binding to methylated oligonucleotide; Methyl-CpG-binding domain protein 2 (Homo sapiens), Q9UBB5; inhibition, % at 4.4 µM; 0.31% of 370,000 active; in the data active = inhibition above about 13%
Target sequence (Q9UBB5 whole entry, looked up, the tested form may be a part): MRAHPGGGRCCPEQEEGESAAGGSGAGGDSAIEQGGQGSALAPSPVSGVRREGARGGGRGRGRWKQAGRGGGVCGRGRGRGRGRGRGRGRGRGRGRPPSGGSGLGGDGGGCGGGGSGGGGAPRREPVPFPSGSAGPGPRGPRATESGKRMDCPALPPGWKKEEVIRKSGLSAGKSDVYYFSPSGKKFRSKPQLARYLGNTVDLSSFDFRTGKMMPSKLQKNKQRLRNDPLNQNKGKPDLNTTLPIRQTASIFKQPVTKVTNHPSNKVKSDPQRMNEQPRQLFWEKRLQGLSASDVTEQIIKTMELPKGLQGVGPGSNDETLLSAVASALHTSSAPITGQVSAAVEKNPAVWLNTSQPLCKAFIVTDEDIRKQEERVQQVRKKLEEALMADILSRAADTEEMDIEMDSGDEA
UHRF1 binding: UHRF1 methylated DNA binding inhibitors, primary screen, counter-screen for MBD2 inhibitor project, biochemical, TR-FRET, human UHRF1, single concentration. AID 687016, 2013. E3 ubiquitin-protein ligase UHRF1 (Homo sapiens), Q96T88. 0.75% of 370,000 active. UHRF1 binding to methylated oligo. inhibition, % at 4.4 µM; in the data active = inhibition above about 21%;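 note: UHRF1 SRA domain binding a hemimethylated CpG hairpin DNA probe; 0% = median of test compound wells and 100% = reference inhibitor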
PLCg1 inh: PLC-gamma1 enzyme inhibitors, primary screen, biochemical, fluorescence, purified enzyme; AID 720700, 2013; inhibition, % at 12.2 µM; 0.84% of 370,000 active; 1-phosphatidylinositol 4,5-bisphosphate phosphodiesterase gamma-1 (Homo sapiens), P19174; fluorogenic substrate; in the data active = inhibition above about 9.5%
PLCb3 inh: human PLC-beta3 inhibitors, primary screen, biochemical, fluorescence | Purified PLC-beta3, fluorogenic substrate | inhibition, % at 12.2 µM | 0.18% of 370,000 active | AID 720704, 2013; in the data active = inhibition above about 11%;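 note: 0% = median of compound wells on plate and 100% = full blocker control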
LEDGF integ inh: blockers of LEDGF/p75-dependent integrase strand transfer – biochemical, TR-FRET, high throughput, primary screen | HIV-1 integrase (with human LEDGF/p75) | TR-FRET IN-LEDGF/p75 DNA integration, Eu/Cy5 | inhibition, % at 3.7 µM | 0.64% of 370,000 active;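 active = inhibition above the screen-wide mean plus 3 SD, cut at about 13% in these data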;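 note: signal is the Cy5 over europium emission ratio at 671 and 618 nm; 0% = plate median of compound wells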
Numbers without * were called inactive; ! = not active in a repeat.

SMILES	MBD2 DNA inh	UHRF1 binding	PLCg1 inh	PLCb3 inh	LEDGF integ inh
CC(C)(C)c1ccc(S(=O)(=O)N(CCCN2CCOCC2)Cc2cccs2)cc1	6	7	10*!	5	4
Cc1ccc(C)c(NS(=O)(=O)c2ccc3c(c2)NC(=O)CCS3)c1	2	2	7	-4	2
COc1cc(NC(=O)c2noc3c2CCC3)c(OC)cc1Cl	0	28*	0	-2	7
COc1cccc(N2CCN(CC(=O)NCc3ccccc3C)CC2)c1	2	0	-1	-2	-3
CCn1c2ccccc2c2cc(NC(=O)COC(=O)c3cc(F)cc(F)c3)ccc21	5	-2	-2	0	-1
COc1cc(C(O)C(=O)O)ccc1O (configuration not stated)	-2	43*	0	-1	2
C[C@@H]1CN([C@@H](C)CO)C(=O)CCCn2cc(nn2)CO[C@H]1CN(C)C(=O)NC1CCCCC1	8	21*	0	-12	-4
CC(=O)NC(CC(=O)NC1CCCCCC1)c1ccccc1 (configuration not stated)	-1	4	4	7	1
Cc1cccc(-c2cccc3c4c([nH]c23)[C@@H]2C[C@H](N(C)C(=O)Nc3ccccc3C)[C@H]([C@H](C)O)CN2CC4)c1	-8	-1	-43	-48	-1
O=C(c1cn(-c2ccccc2)nc1-c1ccccc1)N1CCOCC1	-3	0	2	2	-2
CC(C)CC(=O)N1CCN(c2ccc([N+](=O)[O-])c(NCc3ccccc3)c2)CC1	-9	0	13*	8	2
COc1ccc(S[C@]2(C(=O)N3CCN(C(C)=O)CC3)CC(=O)N(S(=O)(=O)c3ccc(F)cc3)[C@@H]2c2ccc(OC)cc2)cc1	-5	-2	2	0	2
CC(C)N(Cc1ccccc1)C(=O)/C=C/c1ccccc1[N+](=O)[O-]	3	28*	-1	0	3
CCOC(=O)Cc1csc(NC(=O)COc2ccc(C)cc2)n1	1	0	1	5	-2
Cc1ccc(-c2csc(NC(=O)/C=C/c3ccco3)c2C(=O)O)cc1	1	31*	-30	-34	13
CC(C)(C)c1ccc(-c2nnc3sc(COc4ccccc4)nn23)cc1	-7	-1	-1	2	-1
O=C(c1ccccc1)c1ccccc1	-3	4	9	11*	7
O=C(CCCCCNC(=O)c1ccccc1)N/N=C/c1ccc(O)cc1O	11	21*	-9	-6	-4
Cc1occc1C(=O)N(Cc1nc(-c2ccccc2)no1)C(C)C	5	24*	4	4	12
COC(=O)c1c(C(=O)OC)c(-c2ccc(C)cc2)n2c1CS(=O)(=O)C2	-1	1	3	8	-1
CC(NC(=O)c1ccc(F)cc1)C1CC2CCC1C2 (configuration not stated)	6	88*	1	-7	-4
CC(=O)Nc1cc(Cl)c(N=Cc2ccc(O)cc2O)cc1Cl	-8	1	-10	-17	24*
Cc1ccccc1N(C(=O)c1snc(C(N)=O)c1N)C(C)C(=O)NC1CCCCC1 (configuration not stated)	1	-1	-169	-289	2
COc1ccc(/C=C(\NC(=O)c2ccccc2)C(=O)N2CCCCC2)cc1OC	-2	56*	1	-5	7
COc1ccc(CNC(=O)C2CCCN(S(=O)(=O)c3cccc4nsnc34)C2)cc1 (configuration not stated)	0	-2	-3	-4	-1
SMILES	MBD2 DNA inh	UHRF1 binding	PLCg1 inh	PLCb3 inh	LEDGF integ inh
CSc1nccc(-c2nn(-c3ccc(C)cc3)ccc2=O)n1	9	23*	-98	-114	3
COc1ccccc1-c1nnc(SCC(=O)NCc2c(C)c(Cl)cc(C(C)C)c2O)o1	0	43*	3	0	-1
COc1ccc(N(/N=C2\Sc3ccccc3C2=O)C(C)=O)cc1	1	-4	1	1	2
Cc1nn(-c2ccccc2)c(C)c1C(=O)Oc1ccccc1	1	32*	3	-6	0
Cc1ccc(N2C(=O)CC(Sc3ncn[nH]3)C2=O)cc1C (configuration not stated)	1	22*	-2	0	3
COCCCNC(=O)C[C@H]1C[C@@]2(C(=O)OC)C(=C[C@H](C(C)C)O[C@@H]2C2CC2)N(Cc2ccco2)C1=O	-5	0	-1	1	-1
COc1ccc(S(=O)(=O)N2CCCCCC2)cc1	-3	6	-1	-3	1
N#C[C@@H]1N[C@H](CO)[C@@H]1c1ccccc1	5	3	1	-1	-3
O=C1CCC[C@H]2C[C@H](NCc3ccc(F)cc3F)CC[C@]23CCCN13	2	-1	0	0	0
C#Cc1cccc(OC[C@@H](O)CN2CCC(C(O)(c3ccccc3)c3ccccc3)CC2)c1	2	-1	6	1	1
C[C@@H]1CN([C@H](C)CO)S(=O)(=O)c2ccc(C#CC3CCCC3)cc2O[C@H]1CN(C)C(=O)Cc1ccccc1	10	22*	-1	2	3
COc1ccccc1CN1CC(C(=O)N(C)CCc2ccccn2)CCC1=O (configuration not stated)	-1	-2	6	13*	4
O=C(Nc1ccc(C(=O)N2CCCC2)cc1)C1CCC1	5	23*	2	0	9
O=C(c1nc(-c2ccccc2)n(-c2ccccc2)n1)N1CCN(S(=O)(=O)c2ccccc2)CC1	2	-1	11*	3	-1
COC(=O)c1ccc(Cn2cnc3cnccc32)cc1	0	25*	1	-7	-4
Cc1ccc(C(=O)NC(=S)N(C)C2CCCCC2)cc1Br	0	-2	1	-2	9
O=C1Cc2ccccc2C(=O)N1c1ccc(F)cc1Cl	13	37*	-5	-21	11
CCCCNC(=O)OCCCN1CCC2(CCC(c3ccccc3)CC2)C1 (configuration not stated)	-3	5	1	0	1
O=C(COC(=O)c1cc(=O)[nH]c2ccccc12)NC1CCCC1	6	30*	-84	-94	0

Source: PubChem
